According to PubChem BioAssay AID2704 (Broad Institute, 2010):
Activity calls are given as the source filed them.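 The calls were made as follows: active = a dose-dependent loss of polyadenylated product, with a fitted EC50, the dose giving half the full effect; inactive = no dose-dependent effect seen.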

Assay: GAL7 RNA poly(A) addition blockers – cell lysate, S. cerevisiae extracts, radioactive, gel readout, orthogonal assay for polyadenylation inhibitor project, dose response (AID 2704)
Details: S. cerevisiae extract

SMILES	EC50
COc1cc(/C=C2/CC/C(=C/c3ccc(O)c(OC)c3)C2=O)ccc1O	400 µM (active)
Cc1ccc2nc(/C(C#N)=C/c3ccc([N+](=O)[O-])o3)[nH]c2c1	700 µM (active)
N#CC1(C#N)C2=C(CCCC2)NC(c2ccccc2)C1(C#N)C#N (stereo unspecified)	280 µM (active)
N#C/C(=C/c1ccc([N+](=O)[O-])o1)c1nc2ccccc2[nH]1	1100 µM (active)
CCOc1cc(/C=C2\N=C(SC(C)C(N)=O)N(c3ccc(OC(F)F)cc3)C2=O)ccc1O (stereo unspecified)	410 µM (active)
Cc1ccc(-c2nn3c(C)nnc3s2)cc1NC(=O)CSc1ccc(Cl)cc1	900 µM (active)
